Cl transport mod – modulators of human KCC2 chloride dependent transport; Q9H2X9; KCC2 cells, thallium flux FluoZin-2 fluorescence; B-score of Tl+ flux slope (higher = more flux/activation; lower = inhibition) at 10 µM; 190,000 compounds, 2.2% hits;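 active = thallium flux slope and its plate-corrected score both differing from the plate sample mean at a set confidence after two filtering rounds, in either direction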;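 also: slope of fluorescence scaled to starting intensity during 10 to 20 s after thallium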
Target sequence (Q9H2X9 whole entry, looked up): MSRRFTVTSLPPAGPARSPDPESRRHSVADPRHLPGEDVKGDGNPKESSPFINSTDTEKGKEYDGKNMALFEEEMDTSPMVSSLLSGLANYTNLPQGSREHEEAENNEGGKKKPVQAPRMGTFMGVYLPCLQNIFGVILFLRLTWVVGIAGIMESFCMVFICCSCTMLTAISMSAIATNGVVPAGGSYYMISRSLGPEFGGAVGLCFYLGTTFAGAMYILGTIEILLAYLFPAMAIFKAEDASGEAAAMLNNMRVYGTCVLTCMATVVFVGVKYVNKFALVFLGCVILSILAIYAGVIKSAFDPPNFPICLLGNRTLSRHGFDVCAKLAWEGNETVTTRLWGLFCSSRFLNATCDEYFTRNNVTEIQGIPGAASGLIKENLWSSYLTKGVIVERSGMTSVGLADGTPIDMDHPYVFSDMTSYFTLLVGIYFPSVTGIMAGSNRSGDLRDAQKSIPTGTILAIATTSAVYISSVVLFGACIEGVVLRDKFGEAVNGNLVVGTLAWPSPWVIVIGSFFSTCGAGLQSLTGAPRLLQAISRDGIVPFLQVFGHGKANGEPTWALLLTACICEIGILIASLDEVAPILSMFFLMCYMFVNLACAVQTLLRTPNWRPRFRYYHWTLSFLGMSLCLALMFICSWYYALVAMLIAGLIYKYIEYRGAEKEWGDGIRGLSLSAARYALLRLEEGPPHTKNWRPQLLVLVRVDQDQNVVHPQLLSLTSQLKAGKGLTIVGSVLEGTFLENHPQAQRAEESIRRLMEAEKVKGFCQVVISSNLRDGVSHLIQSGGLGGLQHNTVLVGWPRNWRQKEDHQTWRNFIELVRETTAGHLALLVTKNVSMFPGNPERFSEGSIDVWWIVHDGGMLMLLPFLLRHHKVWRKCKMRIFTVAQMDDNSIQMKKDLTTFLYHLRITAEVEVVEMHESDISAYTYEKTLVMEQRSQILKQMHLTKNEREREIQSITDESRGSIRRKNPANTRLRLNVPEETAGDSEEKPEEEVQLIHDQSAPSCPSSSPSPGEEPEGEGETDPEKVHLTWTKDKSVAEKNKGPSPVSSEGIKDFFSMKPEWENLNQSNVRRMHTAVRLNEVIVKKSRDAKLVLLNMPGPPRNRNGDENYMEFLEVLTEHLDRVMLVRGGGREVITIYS
Calb FLC – affects C. albicans growth with fluconazole. C. albicans CaCi-2 (fluconazole-resistant clinical isolate) + fluconazole, Alamar Blue growth, 48 h. growth inhibition, % (no concentration beside the values). 300,000 compounds, 0.57% hits. AID 1979;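 active = growth inhibition above about 58% in most replicates, limit read from the data, passing the limit was not always enough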;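 also: all wells also contain fluconazole at 8 µg/ml as a sub-toxic cotreatment; 0% = median of DMSO wells and 100% = median of geldanamycin control wells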
PHOSPHO1 inh – inhibitors of human PHOSPHO1 phosphatase | 290,000 compounds, 1.1% hits | recombinant PHOSPHO1, absorbance phosphatase assay | Q8TCT1 | inhibition, % at 13.3 µM; in the data active = inhibition above about 60%
Efflux pump inh – inhibitors of Candida antifungal efflux pumps expressed in yeast. 330,000 compounds, 0.44% hits. AID 485275. S. cerevisiae Candida pump triplex, Nile Red efflux. inhibition, % at 10 µM;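 active = plate passing quality check with inhibition over a set limit, or well fluorescence over plate mean plus 4 SD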;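 also: Nile Red retained in pooled yeast measured as flow cytometry median fluorescence; 0% = buffer negative control and 100% = Enniatin B positive control; higher means more Nile Red kept so more efflux inhibition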
H9c2 protect – myocardial damage modulation in H9c2 cells; H9c2 cardiomyocytes, H2O2 injury protection, ATPLite, 2 h; protection from H2O2 cell death, % at 20 µM; 360,000 compounds, 0.63% hits; AID 588492;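 active = compounds giving at least 50% protection of heart cells from peroxide-induced death in the single-dose screen, raw or plate-pattern-corrected value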;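 also: 0% = DMSO wells with peroxide and 100% = DMSO wells without peroxide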
Yeast cmpd fluor – compound fluorescence in yeast efflux pump counter-screen; shares compounds with Efflux pump inh; S. cerevisiae AD/pABC3, flow cytometry; fluorescence ratio to DMSO, % at 10 µM; 1,700 compounds, 4% hits; AID 588517;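 active = fluorescence ratio to DMSO above its plate's cutoff, the plate mean ratio plus 5 SD, cut at about 210% in these data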;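 also: unstained yeast with no Nile Red so the signal is compound autofluorescence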
Mdr1 pump inh – blocks the Candida albicans Mdr1 efflux pump in yeast; S. cerevisiae AD/CaMDR1, Nile Red efflux, flow cytometry; inhibition, % at 10 µM; shares compounds with Efflux pump inh; 1,700 compounds, 1% hits; in the data active = inhibition above about 26%;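 also: 0% = DMSO vehicle and 100% = reference inhibitor; higher means more Nile Red retained so more efflux inhibition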
CaCdr2 efflux inh – inhibitors of Candida albicans Cdr2 efflux pump | Nile Red retention ratio vs DMSO, % at 10 µM | S. cerevisiae AD/CaCDR2, Nile Red retention, flow cytometry | AID 588520 | shares compounds with Efflux pump inh | 1,700 compounds, 4% hits; in the data active = Nile Red retention ratio vs DMSO above about 190%;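 also: higher ratio means more blocking of Cdr2 efflux of the dye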
Cdr1 pump inh – blocks the Candida albicans Cdr1 efflux pump in yeast; 1,700 compounds, 1% hits; inhibition, % at 10 µM; shares compounds with Efflux pump inh; S. cerevisiae AD/CaCDR1, Nile Red efflux, flow cytometry; AID 588522;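 active = inhibition above the screen-wide mean plus twice its standard deviation, cut at about 32% in these data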
* marks the source's active call; other numbers are inactive results. Only some compounds are listed: those with a hit (about 3.3% of all), similar ones and a draw of the others.

COC(=O)c1cnc(NNS(=O)(=O)c2ccc(Cl)cc2)nc1C(F)(F)F was read as Cl transport mod 0.335, Calb FLC 6.8, PHOSPHO1 inh 11.7, Efflux pump inh 0.1 and H9c2 protect 0.4.
Screening COc1ccc(CCNC(=O)c2ccc(-c3ccc([N+](=O)[O-])cc3Cl)o2)cc1 returned Cl transport mod -0.874, Calb FLC 10.3, PHOSPHO1 inh -3.9, Efflux pump inh 6.7*, H9c2 protect 33.4, Yeast cmpd fluor 141.7, Mdr1 pump inh 0.2, CaCdr2 efflux inh 99.7 and Cdr1 pump inh 0.2.
`COc1ccc(CC(=O)OCC(=O)NC(=O)NC23CC4CC(CC(C4)C2)C3)cc1` gave Cl transport mod 0.00406, Calb FLC -0.8, PHOSPHO1 inh 1.9, Efflux pump inh 0.7*, H9c2 protect -18.4, Yeast cmpd fluor 112.7, Mdr1 pump inh -0.1, CaCdr2 efflux inh 106.0 and Cdr1 pump inh -0.1.
Screening CCn1c2ccccc2c2cc(NC(=O)C(C)OC(=O)c3ccc(NC(=O)CC#N)cc3)ccc21 (centres undefined) returned Efflux pump inh 0.4*, H9c2 protect 11.9, Yeast cmpd fluor 106.2, Mdr1 pump inh 0.1, CaCdr2 efflux inh 103.9 and Cdr1 pump inh 0.0.
COc1ccc(C(=O)NCc2ccc3c(c2)OCO3)cc1S(=O)(=O)N(C)Cc1ccccc1 was read as Cl transport mod -1.41, Calb FLC -2.5, PHOSPHO1 inh 11.6, Efflux pump inh 7.6*, H9c2 protect -3.4, Yeast cmpd fluor 98.6, Mdr1 pump inh -0.1, CaCdr2 efflux inh 99.3 and Cdr1 pump inh 0.1.
Screening CCCS(=O)(=O)NC(=O)C1(C)CCCN(C(=O)c2oc3ccccc3c2C)C1 (centres undefined) returned H9c2 protect -4.1.
Screening CCOc1ccc(C2Nc3ccc4ccccc4c3-c3c2c(=O)oc2ccccc32)cc1 (centres undefined) returned Cl transport mod -0.5, Calb FLC -2.9, PHOSPHO1 inh -2.1, Efflux pump inh 0.6*, H9c2 protect 12.3, Yeast cmpd fluor 118.2, Mdr1 pump inh 0.5, CaCdr2 efflux inh 107.2 and Cdr1 pump inh 1.1.
Screening Cc1ccc(C(=O)N2CCN(c3ccc(NC(=O)CSc4ccc(Cl)cc4)cc3)CC2)cc1 returned Cl transport mod 0.132, Calb FLC -3.6, PHOSPHO1 inh -9.8, Efflux pump inh 8.0*, H9c2 protect -19.5, Yeast cmpd fluor 104.6, Mdr1 pump inh -0.2, CaCdr2 efflux inh 110.1 and Cdr1 pump inh -0.1.
`COc1cc(S(=O)(=O)Nc2ccccn2)ccc1F` gave Calb FLC 29.9, PHOSPHO1 inh 0.9, Efflux pump inh 0.7*, H9c2 protect 6.9, Yeast cmpd fluor 104.5, Mdr1 pump inh -0.3, CaCdr2 efflux inh 104.2 and Cdr1 pump inh 0.0.
Screening Cc1cc(C)c2c(N)c(C(=O)NN3CC(=O)N(c4ccccc4F)CC3=O)sc2n1 returned Cl transport mod -0.0921, Calb FLC -2.0, PHOSPHO1 inh -12.8, Efflux pump inh 0.8*, H9c2 protect 7.5, Yeast cmpd fluor 93.7, Mdr1 pump inh -0.4, CaCdr2 efflux inh 90.9 and Cdr1 pump inh -0.4.
Screening COc1ccc(CN2C(=O)C(C)Nc3ncnc(N4CCN(c5ccccc5)CC4)c32)cc1 (centres undefined) returned Efflux pump inh 0.0, H9c2 protect 31.6, Yeast cmpd fluor 94.4, Mdr1 pump inh -0.1, CaCdr2 efflux inh 116.5 and Cdr1 pump inh 0.0.
Screening Cc1cc(C)c(S(=O)(=O)Nc2ccc(O)c(Sc3ncn[nH]3)c2)c(C)c1 returned Cl transport mod 1.76, Calb FLC 16.1, PHOSPHO1 inh -2.7, Efflux pump inh 11.1*, H9c2 protect 1.8, Yeast cmpd fluor 103.0, Mdr1 pump inh -0.2, CaCdr2 efflux inh 91.4 and Cdr1 pump inh -0.1.
CC(=O)N1CCc2cc(S(=O)(=O)CCC(=O)NCc3ccc(F)cc3)ccc21 was read as Calb FLC -5.3, PHOSPHO1 inh 22.6, Efflux pump inh -0.1 and H9c2 protect 7.2.
Screening O=C(COC(=O)CCc1ccccc1)Nc1ccc(F)cc1Cl returned Calb FLC 7.1, PHOSPHO1 inh -28.0, Efflux pump inh 0.3 and H9c2 protect -0.5.
Screening O=C(COc1ccccc1/C=C1/NC(=O)NC1=O)Nc1ccccc1 returned Cl transport mod 0.0238, Calb FLC -13.2, PHOSPHO1 inh 23.3, Efflux pump inh -0.2 and H9c2 protect 0.9.
For COc1cc(/C=C(\C#N)c2nc3ccccc3n2C)cc(OC)c1O the results were Cl transport mod -6.92*, Calb FLC -1.7, PHOSPHO1 inh 8.3, Efflux pump inh 1.0*, H9c2 protect 8.7, Yeast cmpd fluor 100.2, Mdr1 pump inh -0.2, CaCdr2 efflux inh 107.8 and Cdr1 pump inh -0.3.
CCOc1ccccc1/C=N/NC(=O)c1nnn(-c2nonc2N)c1CN1CCC(C)CC1 was read as Calb FLC -2.1, PHOSPHO1 inh 20.0, Efflux pump inh 0.6*, H9c2 protect -2.8, Yeast cmpd fluor 85.5, Mdr1 pump inh -0.1, CaCdr2 efflux inh 93.2 and Cdr1 pump inh -0.4.
`Cc1cc(C)c(C)c(S(=O)(=O)N2CCC(C(=O)N3CCN(c4ccc(F)cc4)CC3)CC2)c1C` gave H9c2 protect -8.9.
For O=c1ccc2ccccc2c2ccccc12 the results were H9c2 protect -10.7.
`COc1ccc(OC)c(CNn2c(-c3cccc(C)c3)nc3ccccc3c2=O)c1` gave Calb FLC 8.3, PHOSPHO1 inh 13.9, Efflux pump inh 0.7*, H9c2 protect 9.7, Yeast cmpd fluor 89.9, Mdr1 pump inh -0.2, CaCdr2 efflux inh 100.1 and Cdr1 pump inh 0.1.
`COc1ccc(CNC(=O)c2cc3c(=O)n4ccccc4nc3n(Cc3cccnc3)c2=N)cc1` gave Calb FLC -9.1, PHOSPHO1 inh -20.6, Efflux pump inh 0.9*, H9c2 protect -0.6, Yeast cmpd fluor 96.2, Mdr1 pump inh -0.1, CaCdr2 efflux inh 105.1 and Cdr1 pump inh 0.0.
CNC(=O)/C(C#N)=C/c1c(N2CCCCCC2)nc2ccccn2c1=O was read as Calb FLC 7.5, PHOSPHO1 inh 32.7, Efflux pump inh 0.2 and H9c2 protect -0.6.
COC(=O)c1cnn(-c2nc(OC)cc(OC)n2)c1C was read as Cl transport mod 0.963, Calb FLC 31.4, PHOSPHO1 inh 5.9, Efflux pump inh 0.0 and H9c2 protect -6.0.
`COc1cc([N+](=O)[O-])ccc1NC(=O)NN1CCN(C)CC1` gave Calb FLC 4.2, PHOSPHO1 inh 35.2, Efflux pump inh 5.3*, H9c2 protect -1.6, Yeast cmpd fluor 84.4, Mdr1 pump inh 0.2, CaCdr2 efflux inh 93.2 and Cdr1 pump inh -0.2.
`COc1ccc(NC(=S)NNc2ccc(S(=O)(=O)Nc3ccccc3C(=O)O)cc2[N+](=O)[O-])cc1` gave Cl transport mod 0.711, Calb FLC -8.9, PHOSPHO1 inh -73.5, Efflux pump inh 0.3 and H9c2 protect -4.3.

Screens as filed in PubChem.
